# Reference: ChEMBL document CHEMBL2218924, “A broad activity screen in support of a chemogenomic map for kinase signalling research and drug discovery” (Biochem J, 2013)
# Tests used:
# [1] = target: Insulin receptor (Homo sapiens) (UniProt P06213); details: at 10 µM
# [2] = target: Insulin receptor (Homo sapiens) (UniProt P06213); details: at 1 µM
# [3] = target: Insulin receptor (Homo sapiens) (UniProt P06213); details: at 10 µM; remark: listed apart in the source
# [4] = target: Interleukin-1 receptor-associated kinase 1 (Homo sapiens) (UniProt P51617); details: at 1 µM
# [5] = target: Interleukin-1 receptor-associated kinase 1 (Homo sapiens) (UniProt P51617); details: at 10 µM
# [6] = target: T1, Interleukin-1 receptor-associated kinase 4 (Homo sapiens) (UniProt Q9NWZ3); details: at 1 µM
# T1 sequence (whole entry): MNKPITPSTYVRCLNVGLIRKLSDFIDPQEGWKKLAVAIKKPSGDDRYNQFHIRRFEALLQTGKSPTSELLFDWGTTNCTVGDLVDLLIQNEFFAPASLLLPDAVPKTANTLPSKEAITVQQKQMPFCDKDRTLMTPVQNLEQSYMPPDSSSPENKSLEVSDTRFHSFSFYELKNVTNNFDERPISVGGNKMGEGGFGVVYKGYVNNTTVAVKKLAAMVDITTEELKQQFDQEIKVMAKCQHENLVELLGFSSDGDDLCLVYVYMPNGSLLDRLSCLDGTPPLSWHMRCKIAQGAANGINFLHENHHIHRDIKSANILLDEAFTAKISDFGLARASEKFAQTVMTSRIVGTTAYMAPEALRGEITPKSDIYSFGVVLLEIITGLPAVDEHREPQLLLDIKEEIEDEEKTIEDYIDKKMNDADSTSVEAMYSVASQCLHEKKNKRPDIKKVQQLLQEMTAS
# [7] = target: T1, Interleukin-1 receptor-associated kinase 4 (Homo sapiens); details: at 10 µM
# [8] = target: Insulin receptor-related protein (Homo sapiens) (UniProt P14616); details: at 1 µM
# [9] = target: Insulin receptor-related protein (Homo sapiens) (UniProt P14616); details: at 10 µM
# [10] = target: T2, Tyrosine-protein kinase ITK/TSK (Homo sapiens) (UniProt Q08881); details: at 1 µM
# T2 sequence (whole entry): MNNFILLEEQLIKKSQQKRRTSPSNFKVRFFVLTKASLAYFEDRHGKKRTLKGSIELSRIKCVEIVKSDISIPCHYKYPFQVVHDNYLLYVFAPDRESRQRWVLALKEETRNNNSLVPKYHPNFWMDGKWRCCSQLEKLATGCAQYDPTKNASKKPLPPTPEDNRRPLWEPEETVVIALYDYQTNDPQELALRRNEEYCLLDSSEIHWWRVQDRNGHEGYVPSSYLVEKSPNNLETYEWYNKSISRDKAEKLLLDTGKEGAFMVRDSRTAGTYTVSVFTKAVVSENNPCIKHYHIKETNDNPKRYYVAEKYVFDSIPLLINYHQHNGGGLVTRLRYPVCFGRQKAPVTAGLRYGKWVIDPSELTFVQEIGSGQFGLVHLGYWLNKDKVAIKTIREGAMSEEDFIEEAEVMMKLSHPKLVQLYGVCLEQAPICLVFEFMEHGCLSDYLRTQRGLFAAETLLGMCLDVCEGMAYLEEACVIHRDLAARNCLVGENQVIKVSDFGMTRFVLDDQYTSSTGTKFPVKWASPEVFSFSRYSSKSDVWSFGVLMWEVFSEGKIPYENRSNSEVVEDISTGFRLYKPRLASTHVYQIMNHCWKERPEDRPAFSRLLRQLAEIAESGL
# Sequence of Interleukin-1 receptor-associated kinase 1 (Homo sapiens) (P51617 whole entry, looked up): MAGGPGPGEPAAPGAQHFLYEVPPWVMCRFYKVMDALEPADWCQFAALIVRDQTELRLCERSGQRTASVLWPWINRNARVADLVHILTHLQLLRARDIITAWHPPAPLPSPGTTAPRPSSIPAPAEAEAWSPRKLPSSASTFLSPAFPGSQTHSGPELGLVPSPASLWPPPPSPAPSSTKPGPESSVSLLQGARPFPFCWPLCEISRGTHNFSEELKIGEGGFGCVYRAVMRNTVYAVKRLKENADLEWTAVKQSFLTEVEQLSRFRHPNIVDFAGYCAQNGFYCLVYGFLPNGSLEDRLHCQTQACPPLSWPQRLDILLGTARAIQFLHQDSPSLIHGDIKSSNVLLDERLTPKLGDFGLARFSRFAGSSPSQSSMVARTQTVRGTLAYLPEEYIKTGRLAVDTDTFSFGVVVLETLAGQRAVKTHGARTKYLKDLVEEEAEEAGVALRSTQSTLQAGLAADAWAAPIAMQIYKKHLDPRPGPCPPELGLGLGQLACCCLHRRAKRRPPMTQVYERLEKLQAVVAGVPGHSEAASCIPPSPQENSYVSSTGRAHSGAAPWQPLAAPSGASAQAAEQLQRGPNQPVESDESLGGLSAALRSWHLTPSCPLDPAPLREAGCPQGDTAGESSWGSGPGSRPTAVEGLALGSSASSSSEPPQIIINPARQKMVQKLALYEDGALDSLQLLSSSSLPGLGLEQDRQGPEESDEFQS
# Sequence of Insulin receptor (Homo sapiens) (P06213 28-758 limits assumed): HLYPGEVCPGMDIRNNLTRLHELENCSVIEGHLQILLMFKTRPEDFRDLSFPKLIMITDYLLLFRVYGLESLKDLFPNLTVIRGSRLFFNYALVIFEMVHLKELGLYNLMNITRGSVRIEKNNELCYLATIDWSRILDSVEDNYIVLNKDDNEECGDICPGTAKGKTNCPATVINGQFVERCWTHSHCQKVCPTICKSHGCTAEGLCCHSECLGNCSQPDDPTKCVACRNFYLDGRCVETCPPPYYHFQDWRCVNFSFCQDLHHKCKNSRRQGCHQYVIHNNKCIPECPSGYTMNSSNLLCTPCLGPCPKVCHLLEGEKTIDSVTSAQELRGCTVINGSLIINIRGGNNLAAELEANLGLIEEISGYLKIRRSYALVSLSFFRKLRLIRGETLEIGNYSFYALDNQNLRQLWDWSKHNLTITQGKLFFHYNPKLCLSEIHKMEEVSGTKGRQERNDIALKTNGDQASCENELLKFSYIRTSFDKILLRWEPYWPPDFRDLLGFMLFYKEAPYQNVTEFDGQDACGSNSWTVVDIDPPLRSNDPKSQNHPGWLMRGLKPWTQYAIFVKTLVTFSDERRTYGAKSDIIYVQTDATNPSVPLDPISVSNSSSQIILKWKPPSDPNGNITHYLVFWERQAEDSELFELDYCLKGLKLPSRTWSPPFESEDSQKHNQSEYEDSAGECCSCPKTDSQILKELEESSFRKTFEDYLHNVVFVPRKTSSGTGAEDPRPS
# Sequence of Insulin receptor (Homo sapiens) (P06213 763-1382 limits assumed): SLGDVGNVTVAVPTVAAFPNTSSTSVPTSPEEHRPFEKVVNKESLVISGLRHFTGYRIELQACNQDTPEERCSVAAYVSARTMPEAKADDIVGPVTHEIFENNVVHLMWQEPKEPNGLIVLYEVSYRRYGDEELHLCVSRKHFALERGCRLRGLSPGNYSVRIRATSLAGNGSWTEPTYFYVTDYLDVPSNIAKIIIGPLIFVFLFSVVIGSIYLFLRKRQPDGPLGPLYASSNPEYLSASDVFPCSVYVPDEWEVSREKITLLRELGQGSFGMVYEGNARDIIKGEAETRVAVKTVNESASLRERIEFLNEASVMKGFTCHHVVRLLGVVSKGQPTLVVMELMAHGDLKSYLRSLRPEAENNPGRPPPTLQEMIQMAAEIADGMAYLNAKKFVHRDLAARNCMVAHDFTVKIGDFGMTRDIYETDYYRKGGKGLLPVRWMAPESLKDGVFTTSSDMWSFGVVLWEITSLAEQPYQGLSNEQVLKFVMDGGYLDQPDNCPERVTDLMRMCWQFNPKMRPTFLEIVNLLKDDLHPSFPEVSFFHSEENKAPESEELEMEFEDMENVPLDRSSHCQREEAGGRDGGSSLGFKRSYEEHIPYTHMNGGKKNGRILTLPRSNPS
# Sequence of Insulin receptor-related protein (Homo sapiens) (P14616 27-742 limits assumed): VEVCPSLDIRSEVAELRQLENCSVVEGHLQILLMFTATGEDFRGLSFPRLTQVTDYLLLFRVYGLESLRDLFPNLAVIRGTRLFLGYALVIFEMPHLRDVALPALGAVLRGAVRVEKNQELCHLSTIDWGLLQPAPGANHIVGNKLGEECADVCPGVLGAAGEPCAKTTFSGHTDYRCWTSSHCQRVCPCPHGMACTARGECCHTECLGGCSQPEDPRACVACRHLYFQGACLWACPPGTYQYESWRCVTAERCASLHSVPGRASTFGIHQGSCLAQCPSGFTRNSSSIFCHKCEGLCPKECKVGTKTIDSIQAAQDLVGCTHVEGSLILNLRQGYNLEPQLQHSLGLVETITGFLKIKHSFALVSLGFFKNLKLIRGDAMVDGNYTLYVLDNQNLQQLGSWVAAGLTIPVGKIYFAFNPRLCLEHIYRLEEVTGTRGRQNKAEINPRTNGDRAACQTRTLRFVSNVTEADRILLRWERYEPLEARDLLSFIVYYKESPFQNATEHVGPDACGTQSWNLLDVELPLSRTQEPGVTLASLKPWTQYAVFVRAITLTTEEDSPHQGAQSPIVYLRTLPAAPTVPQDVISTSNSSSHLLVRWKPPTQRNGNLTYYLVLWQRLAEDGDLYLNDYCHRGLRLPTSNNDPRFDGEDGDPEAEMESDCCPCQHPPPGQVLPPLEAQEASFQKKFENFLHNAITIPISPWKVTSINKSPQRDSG
# Sequence of Insulin receptor-related protein (Homo sapiens) (P14616 747-1297 limits assumed): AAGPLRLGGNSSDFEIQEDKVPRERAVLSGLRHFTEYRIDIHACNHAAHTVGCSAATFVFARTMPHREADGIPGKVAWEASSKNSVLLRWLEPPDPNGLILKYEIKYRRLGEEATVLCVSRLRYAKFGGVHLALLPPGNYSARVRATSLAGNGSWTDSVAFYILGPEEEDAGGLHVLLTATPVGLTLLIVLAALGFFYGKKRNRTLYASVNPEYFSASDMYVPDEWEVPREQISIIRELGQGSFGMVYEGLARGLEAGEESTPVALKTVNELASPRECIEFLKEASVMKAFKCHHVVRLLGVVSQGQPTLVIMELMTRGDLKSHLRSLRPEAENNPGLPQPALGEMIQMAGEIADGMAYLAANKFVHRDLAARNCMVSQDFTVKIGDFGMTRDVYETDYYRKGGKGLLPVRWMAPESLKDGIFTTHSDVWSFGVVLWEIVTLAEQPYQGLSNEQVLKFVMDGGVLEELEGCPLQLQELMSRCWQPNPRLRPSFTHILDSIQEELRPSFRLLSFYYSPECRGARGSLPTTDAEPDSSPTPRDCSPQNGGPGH
Compound,residual activity [1] [%],residual activity [2] [%],residual activity [3] [%],residual activity [4] [%],residual activity [5] [%],residual activity [6] [%],residual activity [7] [%],residual activity [8] [%],residual activity [9] [%],residual activity [10] [%]
O=C1NC(=O)c2c1c1c3ccccc3[nH]c1c1[nH]c3cc(Br)ccc3c21,88,103,95,106,107,92,76,97,84,102
Ic1cccc(CSc2nnc(-c3ccncc3)o2)c1,82,95,92,91,94,55,41,112,101,93
CO[C@H]1[C@@H](OC)C[C@H](C)[C@@H](OC)C2=CC(=O)C=C(NC(=O)/C(C)=C/C=C/[C@H](OC)[C@@H](OC(N)=O)/C(C)=C/[C@@H]1C)C2=O,117,100,112,106,94,107,99,133,79,106
Cn1cnc2cc3c(Nc4cccc(Br)c4)ncnc3cc21,103,102,100,102,73,77,46,125,78,104
CCOc1cc2ncnc(Nc3cccc(Br)c3)c2cc1OCC,144,100,92,79,28,49,18,126,85,94
Nc1n[nH]c2nnc(-c3c(-c4ccccc4)nn4ccccc34)cc12,25,89,44,95,104,66,64,88,23,96
COc1ccc(C(=O)Nc2sc3c(c2C(N)=O)CCCC3)cc1OC,82,96,96,92,86,54,52,116,90,101
COc1cccc(-c2cc(=O)c3ccccc3o2)c1N,94,96,92,98,96,109,94,106,91,108
CCC(=O)Nc1ccc2ncnc(Nc3cccc(Br)c3)c2c1,79,102,100,89,83,96,91,111,79,106
CC[n+]1c(/C=C/N(C)c2ccccc2)n(-c2ccccc2)c2ccc(-c3nc4ccccc4s3)cc21,86,100,92,96,92,113,78,111,87,101
N#C/C(=C(\N)Sc1ccc(N)cc1)c1ccccc1C(F)(F)F,102,102,92,91,112,83,81,105,101,100
Oc1c2ccccc2c2c3c(cccc13)N=N2,47,70,26,69,42,36,11,102,51,67
CC(=O)O/N=C1\C(=C2\C(=O)Nc3cc(Br)ccc32)Nc2ccccc21,91,102,81,95,96,86,48,109,92,82
CO[C@H]1C[C@@H]2CC[C@@H](C)[C@@](O)(O2)C(=O)C(=O)N2CCCC[C@H]2C(=O)O[C@H]([C@H](C)C[C@@H]2CC[C@@H](O)[C@H](OC)C2)CC(=O)[C@H](C)/C=C(\C)[C@@H](O)[C@@H](OC)C(=O)[C@H](C)C[C@H](C)/C=C/C=C/C=C/1C,89,92,101,74,71,107,154,126,99,101
COc1cc2ncnc(Nc3ccc(Oc4ccccc4)cc3)c2cc1OC,98,93,91,87,79,98,79,82,81,86
O=Nc1c(-c2c(O)[nH]c3ccccc23)[nH]c2ccccc12,10,35,19,60,11,41,6,2,1,19
